Assay [1] has as its target Estrogen receptor beta (Homo sapiens) (UniProt Q92731). As to the kind of experiment: OT_ER_ERbERb_1440: Odyssey Thera (OT) 24-hour HEK293T Protein-Complementation Assay for Estrogen Receptor-beta/-beta Homodimer (AID 2283380).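 Further: scored as signal increase over DMSO baseline for both agonists and antagonists.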 In a few lines: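 HEK293T cells stably expressing ER beta LBD (aa 310-547) homodimer fragment-complementation reporter, dosed 24 h. Cells formaldehyde-fixed, Draq5-stained; gain in nuclear (agonist) or nuclear plus cytoplasmic (antagonist) fluorescence versus DMSO read by laser scanning cytometry.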

For assay [2], the target named is Estrogen receptor (Homo sapiens) (UniProt P03372). The assay can be described thus: OT_ERa_GFPERaERE_0480: Odyssey Thera (OT) 8-hour HeLa Transcription Induction Assay for Estrogen Receptor (AID 2283381; active means hit-call score of the fitted dose curve at least 0.9, where 1 is the maximum; inactive means score below 0.9). In a few lines:
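Human cervical HeLa cells were treated for 8 hours, after which ERE-driven GFP induction was measured by fluorescence microscopy; increases over DMSO baseline defined activity.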

For assay [3] the target is unchanged. The assay can be described thus: OT_ERa_GFPERaERE_0120: Odyssey Thera (OT) 2-hour HeLa Transcription Induction Assay for Estrogen Receptor (AID 2283382). In a few lines: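 Cells (human cervical HeLa) receive compound, incubate 2 hours, then are imaged for fluorescent reporter induction. Images are quantified by high content analysis, and activity is fitted as gain of signal against DMSO.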

Assay [4] concerns the target Retinoic acid receptor RXR-alpha (Homo sapiens) (UniProt P19793). As to the kind of experiment: OT_NURR1_NURR1RXRa_0480: Odyssey Thera (OT) 8-hour HEK293T Protein Complementation Assay for Nurr1/retinoid X receptor (RXR) (AID 2283385). In a few lines: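 Interaction of bait and prey reconstitutes a functional reporter, whose fluorescence was measured in HEK293T cells dosed with compound for 8 hours. Signal gain relative to DMSO defined the single endpoint.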

The target is the same in assay [5]. The assay can be described thus: OT_NURR1_NURR1RXRa_1440: Odyssey Thera (OT) 24-hour HEK293T Protein Complementation Assay for Nurr1/retinoid X receptor (RXR) (AID 2283386). In a few lines:
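Steps: fragment-tagged Nurr1 and RXRα expressed in HEK293T; compounds added; after 24 h, complemented reporter quantified by fluorescence intensity; signal increase over DMSO fitted as the single endpoint.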

The target of assay [6] is Peroxisome proliferator-activated receptor gamma (Homo sapiens) (UniProt P37231). The assay can be described thus: OT_PPARg_PPARgSRC1_0480: Odyssey Thera (OT) 8-hour Protein-Complementation Assay for Peroxisome Proliferator-activated Receptor Gamma / SRC-1 Co-activator (AID 2283387).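 Further: nuclear to cytoplasmic split Venus YFP fluorescence ratio reporting PPARg SRC-1 interaction.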 In a few lines: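 Read-out: 488 nm N/C fluorescence ratio from complemented Venus YFP fragments, ≥350 cells per image, gain-of-signal fitted against DMSO baseline. Fusions of PPARg/SRC-1 with IFP1/IFP2 expressed transiently in HEK293T; compounds applied 8 h.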

For assay [7] the target is unchanged. The assay can be described thus: OT_PPARg_PPARgSRC1_1440: Odyssey Thera (OT) 24-hour Protein-Complementation Assay for Peroxisome Proliferator-activated Receptor Gamma/ SRC-1 Co-activator (AID 2283388).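 Further: nuclear to cytoplasmic ratio of reconstituted Venus YFP fluorescence in fixed imaged cells.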 In a few lines:
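Cells carrying the PPARg/SRC-1 fragment-complementation reporter receive compound for 24 hours, are fixed and counterstained with Draq5, then imaged. Increased nuclear relative to cytoplasmic YFP fluorescence above DMSO baseline indicates binding activity.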

Assay [8] is described as follows: ATG_XTT_Cytotoxicity: Cytotoxicity Assessment in the Attagene TRANS-FACTORIAL HepG2 Assay (AID 2283584). In a few lines: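 24 h chemical exposure of reporter-transfected HepG2; XTT signal loss vs DMSO indicates cytotoxicity.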
The target of assay [9] is Agonist Androgen Response Element (ARE), AR (gene 367) (UniProt P10275). As to the kind of experiment: OT_AR_ARELUC_AG_1440: Odyssey Thera (OT) 24-hour CHO-K1 Luciferase Assay for Agonist Androgen Response Element (ARE) (AID 2283379). In a few lines: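 Gain-of-signal reporter endpoint: cells (CHO-K1, hamster) are treated 24 h, luciferin/ATP reagent added, and luminescence compared with DMSO baseline.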

Assay [10] is described as follows: CEETOX_H295R_11DCORT: CeeTox H295R High-throughput Steroidogenesis Assay for 11-Deoxycortisol (11DCORT) (AID 2283432; active means hit-call score of the fitted dose curve at least 0.9, where 1 is the maximum; inactive means score below 0.9). Particulars: actives raise or lower the signal. In a few lines:
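H295R cells; 10 uM forskolin prestim 48 h; compound in 0.1% DMSO 48 h; media extracted with MTBE; 11-deoxycortisol by LC-MS/MS, 7-point standard curve; gain/loss vs DMSO baseline; viability by MTT in same wells.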

The nature of assay [11]: CEETOX_H295R_OHPREG: CeeTox H295R High-throughput Steroidogenesis Assay for OH-Pregnenolone (OHPREG) (AID 2283434; active means hit-call score of the fitted dose curve at least 0.9, where 1 is the maximum; inactive means score below 0.9). Particulars: actives raise or lower the signal. In a few lines: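 H295R, 10 uM forskolin pre-stim 48 h; test chemical 48 h, 0.1% DMSO final. MTBE extraction, reverse-phase C18 HPLC-ESI+ MS/MS of medium. Gain/loss vs DMSO; viability by MTT in same wells.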

Assay [12] is described as follows: CEETOX_H295R_OHPROG: CeeTox H295R High-throughput Steroidogenesis Assay for OH-Progesterone (OHPROG) (AID 2283435; active means hit-call score of the fitted dose curve at least 0.9, where 1 is the maximum; inactive means score below 0.9). Particulars: actives raise or lower the signal. In a few lines: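 Steps: seed H295R cells and adhere overnight; stimulate with 10 uM forskolin for 48 h; replace with chemical-containing medium (0.1% DMSO) for 48 h; extract medium with MTBE; quantify 17alpha-hydroxyprogesterone by reverse-phase C18 HPLC-MS/MS against a 7-point curve.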

Assay [13] is described as follows: CEETOX_H295R_CORTIC: CeeTox H295R High-throughput Steroidogenesis Assay for Corticosterone (CORTIC) (AID 2283437; active means hit-call score of the fitted dose curve at least 0.9, where 1 is the maximum; inactive means score below 0.9;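 further: corticosterone secreted into medium quantified by mass spectrometry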). Particulars: actives raise or lower the signal. In a few lines: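 48 h forskolin (10 uM) prestim, then 48 h chemical exposure, final DMSO 0.1%. Readout: corticosterone in medium by LC-MS/MS after MTBE extraction. Gain/loss fit vs DMSO; MTT viability in same wells.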

Assay [14] can be described thus: CEETOX_H295R_DOC: CeeTox H295R High-throughput Steroidogenesis Assay for DOC (AID 2283439; active means hit-call score of the fitted dose curve at least 0.9, where 1 is the maximum; inactive means score below 0.9). The following applies: actives raise or lower the signal. In a few lines: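 Steps: seed H295R, adhere overnight; 10 uM forskolin 48 h; replace with chemical medium (0.1% DMSO) 48 h; collect medium, MTBE extraction, HPLC-MS/MS for DOC. Viability then checked by MTT; cytotoxic chemicals diluted until viability ≥70%.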

Assay [15] in a line: CEETOX_H295R_ESTRADIOL: CeeTox H295R High-throughput Steroidogenesis Assay for Estradiol (AID 2283440; active means hit-call score of the fitted dose curve at least 0.9, where 1 is the maximum; inactive means score below 0.9;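 further: estradiol secreted into medium quantified by LC-MS/MS after dansyl derivatisation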). The following applies: actives raise or lower the signal. In a few lines:
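Readout is estradiol in conditioned medium, quantified by reverse-phase HPLC-MS/MS against a 7-point standard curve. Cells: H295R, forskolin-stimulated, then dosed 48 h in 0.1% DMSO; activity fitted in both directions relative to DMSO.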

A short description of assay [16]: CEETOX_H295R_ESTRONE: CeeTox H295R High-throughput Steroidogenesis Assay for Estrone (AID 2283441; active means hit-call score of the fitted dose curve at least 0.9, where 1 is the maximum; inactive means score below 0.9). Particulars: actives raise or lower the signal. In a few lines:
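Estrone secreted into medium quantified by LC-MS/MS after dansyl chloride derivatization, following 48 h chemical exposure (0.1% DMSO final) of forskolin-prestimulated (10 uM, 48 h) H295R cells; gain or loss fitted against DMSO; MTT viability in same wells.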

A short description of assay [17]: CEETOX_H295R_PROG: CeeTox H295R High-throughput Steroidogenesis Assay for Progesterone (PROG) (AID 2283442; active means hit-call score of the fitted dose curve at least 0.9, where 1 is the maximum; inactive means score below 0.9). Particulars: actives raise or lower the signal. In a few lines:
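Measured analyte is progesterone secreted by H295R cells at 48 h of chemical treatment, following 10 uM forskolin priming. Quantitation used HPLC-MS/MS against a 7-point standard curve; cytotoxicity was checked by MTT absorbance.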

Structures are written as SMILES. Records with an inconclusive call do not appear. Activity calls are given as the source filed them. How the source made its calls, unless noted: active means hit-call score of the fitted dose curve at least 0.9, where 1 is the maximum; inconclusive means response in the unintended direction; inactive means score below 0.9.

Estrogen receptor beta (Homo sapiens), sequence (Q92731 whole entry, looked up, the tested form may be a part): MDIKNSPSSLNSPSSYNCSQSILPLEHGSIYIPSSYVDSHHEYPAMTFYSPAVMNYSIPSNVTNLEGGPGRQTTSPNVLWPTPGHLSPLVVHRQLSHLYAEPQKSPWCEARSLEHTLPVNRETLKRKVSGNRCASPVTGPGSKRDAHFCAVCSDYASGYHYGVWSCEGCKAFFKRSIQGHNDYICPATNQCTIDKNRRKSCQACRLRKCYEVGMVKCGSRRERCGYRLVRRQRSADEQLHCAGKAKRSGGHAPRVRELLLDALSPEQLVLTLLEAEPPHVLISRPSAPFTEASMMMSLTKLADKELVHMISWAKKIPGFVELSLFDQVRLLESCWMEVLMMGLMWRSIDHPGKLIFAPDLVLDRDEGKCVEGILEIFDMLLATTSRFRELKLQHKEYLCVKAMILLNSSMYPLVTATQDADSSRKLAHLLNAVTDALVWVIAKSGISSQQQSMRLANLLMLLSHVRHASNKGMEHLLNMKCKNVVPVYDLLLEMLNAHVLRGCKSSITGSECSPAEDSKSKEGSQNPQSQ
Retinoic acid receptor RXR-alpha (Homo sapiens), sequence (P19793 whole entry, looked up): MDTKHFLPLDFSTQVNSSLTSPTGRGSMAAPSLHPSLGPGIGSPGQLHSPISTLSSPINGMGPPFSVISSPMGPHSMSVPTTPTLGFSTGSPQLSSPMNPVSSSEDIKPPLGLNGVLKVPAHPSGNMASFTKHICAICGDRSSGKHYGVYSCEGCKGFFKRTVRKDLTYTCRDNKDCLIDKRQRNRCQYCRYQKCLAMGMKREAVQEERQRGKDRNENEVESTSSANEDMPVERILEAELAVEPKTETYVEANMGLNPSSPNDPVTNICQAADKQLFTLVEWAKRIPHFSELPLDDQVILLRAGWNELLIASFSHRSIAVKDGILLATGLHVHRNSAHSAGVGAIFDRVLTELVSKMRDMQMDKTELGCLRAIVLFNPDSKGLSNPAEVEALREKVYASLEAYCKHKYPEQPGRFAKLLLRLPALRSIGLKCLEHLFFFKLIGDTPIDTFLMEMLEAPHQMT
Peroxisome proliferator-activated receptor gamma (Homo sapiens), sequence (P37231 whole entry, looked up, the tested form may be a part): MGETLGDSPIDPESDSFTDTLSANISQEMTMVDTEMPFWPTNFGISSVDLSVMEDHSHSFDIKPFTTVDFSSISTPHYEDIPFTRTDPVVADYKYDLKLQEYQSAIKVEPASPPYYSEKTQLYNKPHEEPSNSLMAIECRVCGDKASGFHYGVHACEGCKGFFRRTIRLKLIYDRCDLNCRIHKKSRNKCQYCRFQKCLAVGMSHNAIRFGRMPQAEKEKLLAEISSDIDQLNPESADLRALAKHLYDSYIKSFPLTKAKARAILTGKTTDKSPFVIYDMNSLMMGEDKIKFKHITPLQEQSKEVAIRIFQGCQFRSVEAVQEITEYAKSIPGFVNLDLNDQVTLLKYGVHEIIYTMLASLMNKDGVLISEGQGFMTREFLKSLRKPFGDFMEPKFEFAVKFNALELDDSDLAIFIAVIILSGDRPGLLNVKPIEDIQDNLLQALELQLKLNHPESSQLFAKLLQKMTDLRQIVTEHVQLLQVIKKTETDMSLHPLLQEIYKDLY
Estrogen receptor (Homo sapiens), sequence (P03372 whole entry, looked up): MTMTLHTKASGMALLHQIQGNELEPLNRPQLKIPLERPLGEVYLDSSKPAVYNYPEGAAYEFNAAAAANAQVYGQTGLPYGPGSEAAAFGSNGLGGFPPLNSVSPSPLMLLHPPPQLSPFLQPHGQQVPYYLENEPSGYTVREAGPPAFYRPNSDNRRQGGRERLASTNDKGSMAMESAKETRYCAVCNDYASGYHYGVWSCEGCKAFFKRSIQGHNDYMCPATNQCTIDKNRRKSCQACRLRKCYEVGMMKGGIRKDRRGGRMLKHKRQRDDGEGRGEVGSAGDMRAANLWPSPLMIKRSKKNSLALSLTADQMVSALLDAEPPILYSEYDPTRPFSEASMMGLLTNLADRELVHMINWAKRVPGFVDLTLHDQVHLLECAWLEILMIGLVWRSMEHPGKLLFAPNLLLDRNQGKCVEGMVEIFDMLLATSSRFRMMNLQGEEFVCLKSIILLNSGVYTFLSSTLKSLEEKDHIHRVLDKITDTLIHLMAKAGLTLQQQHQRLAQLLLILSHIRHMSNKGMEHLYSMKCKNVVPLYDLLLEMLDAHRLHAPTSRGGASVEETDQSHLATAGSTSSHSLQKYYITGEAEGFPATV
Agonist Androgen Response Element (ARE), AR (gene 367), sequence (P10275 whole entry, looked up): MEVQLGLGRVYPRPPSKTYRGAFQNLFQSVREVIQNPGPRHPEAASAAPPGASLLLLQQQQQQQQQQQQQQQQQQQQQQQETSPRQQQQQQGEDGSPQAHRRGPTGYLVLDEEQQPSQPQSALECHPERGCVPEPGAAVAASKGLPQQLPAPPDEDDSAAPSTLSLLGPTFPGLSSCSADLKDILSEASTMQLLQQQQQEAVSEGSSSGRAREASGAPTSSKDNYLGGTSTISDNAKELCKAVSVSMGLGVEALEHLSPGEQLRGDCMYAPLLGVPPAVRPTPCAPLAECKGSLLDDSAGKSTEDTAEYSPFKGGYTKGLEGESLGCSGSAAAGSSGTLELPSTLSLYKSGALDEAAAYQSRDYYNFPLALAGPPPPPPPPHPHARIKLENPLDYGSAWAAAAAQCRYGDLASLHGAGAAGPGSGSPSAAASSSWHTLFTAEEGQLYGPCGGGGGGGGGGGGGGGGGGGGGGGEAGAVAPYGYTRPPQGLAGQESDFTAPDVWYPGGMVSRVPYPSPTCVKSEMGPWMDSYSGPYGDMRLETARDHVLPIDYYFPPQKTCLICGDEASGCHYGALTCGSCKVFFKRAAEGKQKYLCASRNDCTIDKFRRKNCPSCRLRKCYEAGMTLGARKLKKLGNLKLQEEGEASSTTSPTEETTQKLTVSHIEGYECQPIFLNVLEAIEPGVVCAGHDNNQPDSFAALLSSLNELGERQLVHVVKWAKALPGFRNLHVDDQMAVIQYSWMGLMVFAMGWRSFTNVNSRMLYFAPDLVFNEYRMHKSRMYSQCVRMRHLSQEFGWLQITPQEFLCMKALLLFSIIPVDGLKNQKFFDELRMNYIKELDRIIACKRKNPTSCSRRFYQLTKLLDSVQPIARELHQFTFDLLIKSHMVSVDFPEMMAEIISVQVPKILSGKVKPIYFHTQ

For `CC=C1CC2C=CC1C2` (stereo unspecified), the molecule was classed as inactive in [1], in assay [2], in assay [3], in assay [4], in assay [5] and in [6]. For the same molecule, the molecule was classed as inactive in assay [7] and in assay [8].

As to `CC(=O)OC(C)C`, the concentration at half-maximal activity (AC50) in [1] was 25.9 µM (active); in [2], 69.2 µM (active). The molecule was called inactive in assay [3], in assay [4], in assay [6], in assay [7] and in [8].

In the case of `CC/C=C\C/C=C\C/C=C\CCCCCCCC(=O)O`, the result in assay [1], in [2], in [3], in [4], in [6] and in assay [7] was inactive.

Turning to `CN(C)c1ccc(N=Nc2ccccc2C(=O)O)cc1`, the outcome in assay [1], in assay [2], in [3], in [4], in assay [5] and in assay [6] was inactive. Further, the result in assay [7] and in assay [8] was inactive.

Turning to `CO[Si](OC)(OC)c1ccccc1`, the result in assay [1], in assay [2], in assay [3], in [4], in [5] and in [6] was inactive. Also, in [7], the molecule was called inactive.

With `CCOC(=O)CC`, the molecule was called inactive in assay [1], in [2], in [3], in assay [5], in assay [6] and in assay [7]. For the same molecule, in assay [8], the result was inactive.

On to `CC(C)c1ccc2c(C(C)C)cc(C(C)C)c(S(=O)(=O)O)c2c1`, for which the call in [9], in assay [2], in [3], in [4], in assay [6] and in assay [7] was inactive. For the same molecule, the result in assay [8] was inactive.

As to `CN(C)c1ccc(C(=N)c2ccc(N(C)C)cc2)cc1`, the molecule was classed as inactive in assay [1], in [2], in assay [3], in [10], in [12] and in assay [13]. The molecule was called inactive in assay [14], in assay [15], in assay [16], in assay [17] and in assay [8]. Moreover, the concentration at half-maximal activity (AC50) is 27.7 µM (active) in assay [4]; 26.7 µM (active) in assay [5]; 30.6 µM (active) in assay [6]; 28.7 µM (active) in assay [7]; 3.27 µM (active) in assay [11].

`CCCCCCCC/C=C\CCCCCCCC(=O)OCCO`: the result in assay [1], in assay [2], in assay [3], in assay [6], in [7] and in [8] was inactive. The concentration at half-maximal activity (AC50) in assay [4] is 38.4 µM (active); in assay [5], 38.7 µM (active).

For the molecule `OC1CCCC1`, the result in assay [1], in assay [2], in [3], in assay [5], in assay [6] and in [7] was inactive.

For `O=c1cc(-c2ccccc2)oc2ccccc12`, the molecule was classed as inactive in assay [9], in [2], in assay [3], in [4], in assay [5] and in [6]. For the same molecule, the result in [7] and in assay [8] was inactive. Moreover, the AC50 in [1] was 49.2 µM (active).

Take `Cc1cc(C)c(C(=O)O)c(C)c1`: the result in [1], in assay [5], in assay [6], in assay [7] and in assay [8] was inactive. Moreover, the concentration at half-maximal activity (AC50) was 93 µM (active) in [2] and 94.2 µM (active) in assay [3].

Regarding `CC(=O)[C@H]1[C@H](C#N)C[C@H]2[C@@H]3CC=C4C[C@@H](O)CC[C@]4(C)[C@H]3CC[C@@]21C`, the molecule was classed as inactive in assay [1], in assay [2], in assay [3], in assay [5], in assay [6] and in assay [7]. In [8], the result was inactive.

Regarding `CC(C)c1ccc2cc(C(C)C)ccc2c1`, the call in assay [1], in assay [2], in assay [3], in [4], in assay [6] and in [7] was inactive. Besides, the molecule was called inactive in assay [8]. In addition, in [5], the AC50 is 97.6 µM (active).

Broadly, the AC50 is the concentration at which the activity in the assay is half-maximal.

These data come from PubChem BioAssay (EPA / NIEHS).
